hcDAF-12 act: activates DAF-12 receptor from parasite H. contortus | HEK293 hcDAF-12 lit1-tk-luc reporter, luminescence; 0% DMSO, 100% Δ7-dafachronic acid | activation, % at 6.8 µM | AID 652067 | actives 1.4% (n = 370,000);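 active = activation above the mean of all tested compounds plus 3 SD, cut at about 5.5% in these data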
hgDAF-12 ag: hgDAF-12 agonism, primary luciferase screen; HEK293 GAL4-hgDAF12 UAS-luciferase reporter, agonist luminescence; normalized to butyrate control; activation, % at 6.8 µM; actives 1.8% (n = 370,000);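 active = activation above a cutoff set at the mean of all screened compounds plus 3 SD, cut at about 10% in these data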
ssDAF-12 act: activates DAF-12 receptor from parasite S. stercoralis | HEK293 ssDAF-12/GRIP1 lit1-tk-luc reporter, luminescence; % of 3 µM dafachronic acid response | activation, % at 6.8 µM | actives 1% (n = 370,000) | AID 652126;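 active = activation above the mean over all tested compounds plus 3 SD, cut at about 0.9% in these data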
DAX1 inh-1: blocks DAX1 repression of SF-1 activated StAR promoter | HEK293T StAR-luciferase reporter, SF-1/DAX-1 repression relief | inhibition, % at 6.8 µM | actives 1.1% (n = 370,000);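 active = inhibition above the mean over all tested compounds plus 3 SD, cut at about 3.6% in these data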;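 note: higher inhibition means more luminescence from relief of DAX-1 repression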
DAX1 inh-2: inhibitors of human orphan nuclear receptor DAX1 (NR0B1); AID 504766; actives 0.99% (n = 340,000); P51843; inhibition, % at 6.75 µM; HEK293 Gal4-DAX1 luciferase reporter, luminescence;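 active = inhibition above the mean over all tested compounds plus 3 SD, cut at about 4.2% in these data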;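 note: inhibition shows as a rise in luminescence from relieved DAX1 repression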
Target sequence (P51843 207-470 limits assumed): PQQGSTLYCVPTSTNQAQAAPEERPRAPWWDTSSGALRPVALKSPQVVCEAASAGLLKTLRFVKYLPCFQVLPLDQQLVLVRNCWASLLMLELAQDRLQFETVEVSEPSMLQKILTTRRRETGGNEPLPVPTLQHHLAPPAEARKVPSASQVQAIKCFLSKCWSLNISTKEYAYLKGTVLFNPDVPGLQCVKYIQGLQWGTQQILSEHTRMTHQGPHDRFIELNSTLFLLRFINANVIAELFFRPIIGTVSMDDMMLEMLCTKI
hgDAF12 conf: hgDAF-12 agonism, confirmation assay; AID 743050; HEK293 GAL4-hgDAF12 luciferase reporter, agonist mode; percent of butyrate response; actives 80% (n = 3,300); activation, % at 6.8 µM; shares compounds with hgDAF-12 ag;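 active = mean activation over triplicate wells above the hit cutoff derived from the earlier primary screen, cut at about 11% in these data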
LXRb DAF12 ctr: activates human LXR-beta, counter-screen for DAF-12 agonists; shares compounds with hgDAF-12 ag; HEK293 Gal4-LXR luciferase reporter, 24 h; activation, % at 6.8 µM; 3,300 tested, under 10 active;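 active = mean activation of the triplicate above a set limit carried over from the primary screen, none filed active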
Target sequence (P55055 whole entry, looked up, the tested form may be a part): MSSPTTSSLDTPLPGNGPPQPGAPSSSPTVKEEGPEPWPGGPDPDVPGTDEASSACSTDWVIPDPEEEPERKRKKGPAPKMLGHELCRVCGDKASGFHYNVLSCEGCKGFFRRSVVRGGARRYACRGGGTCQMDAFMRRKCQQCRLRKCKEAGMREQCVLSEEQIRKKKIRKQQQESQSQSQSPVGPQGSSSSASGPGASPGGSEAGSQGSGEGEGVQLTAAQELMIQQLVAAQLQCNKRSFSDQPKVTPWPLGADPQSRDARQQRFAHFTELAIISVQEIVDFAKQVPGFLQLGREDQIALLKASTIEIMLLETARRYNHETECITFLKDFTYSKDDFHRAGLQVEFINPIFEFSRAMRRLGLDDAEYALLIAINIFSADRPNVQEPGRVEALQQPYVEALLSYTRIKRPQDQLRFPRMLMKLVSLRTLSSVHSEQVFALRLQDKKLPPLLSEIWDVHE
Each line names hits and unclear results; the compound was inactive in the other large screens (follow-up assays come after a bar, where shown). Hits are enriched below; roughly 4.1% of the tested compounds scored in any of these assays.

Cc1ccc(/C=c2/sc3n(c2=O)CCCN=3)o1	none
COc1c(C)cccc1C(=O)Nc1ccc(N2CCOCC2)c(Cl)c1	hgDAF-12 ag 21 | hgDAF12 conf 15 | LXRb DAF12 ctr inactive
Cc1ccccc1/C(N)=N/OC(=O)c1ccc(F)cc1	none
CCN(CC(=O)Nc1ccccc1C(F)(F)F)C(=O)c1ccc(N2C(=O)CCC2=O)cc1	none
CC(=O)Nc1ccc(C(=O)/C=C/c2ccco2)cc1	none
O=C(/C=C/c1ccccc1)N1CCC(c2ccccc2)C1 (stereo unspecified)	hgDAF-12 ag 13 | hgDAF12 conf 16 | LXRb DAF12 ctr inactive
O=C(COC(=O)c1cc2ccccc2oc1=O)Nc1ccc(F)cc1F	hgDAF-12 ag 17 | hgDAF12 conf 16 | LXRb DAF12 ctr inactive
CCNC(=O)CSc1nc(-c2ccc(F)cc2)cs1	none
Cc1cc(C)c2c(N)c(C(=O)NN)sc2n1	none
C[C@H](CO)N1C[C@H](C)[C@@H](CN(C)CC2CCCCC2)Oc2c(NC(=O)CCC(F)(F)F)cccc2C1=O	none
Clc1ncnc2c1oc1ccccc12	hcDAF-12 act 6.2, hgDAF-12 ag 19, ssDAF-12 act 1.6 | hgDAF12 conf 16 | LXRb DAF12 ctr inactive
O=C(CCc1ccccc1)N[C@H]1[C@@H](OC(=O)c2ccco2)CCC[C@]12C(=O)N(Cc1ccccc1)c1ccccc12	none (no result: DAX1 inh-2)
Cc1ccc(S(=O)(=O)C[C@@H]2OC3CCCCC3N2S(=O)(=O)c2ccc(C)cc2)cc1 (stereo partly specified)	none (no result: DAX1 inh-2)
COc1ccc(COc2ccc3ccc(=O)oc3c2)cc1	hgDAF-12 ag 20 | hgDAF12 conf 14 | LXRb DAF12 ctr inactive
CCC(=O)Nc1cc2c(cc1Cl)-c1ccccc1C2	hcDAF-12 act 5.8, hgDAF-12 ag 18 | hgDAF12 conf 17 | LXRb DAF12 ctr inactive
Fc1ccc(OCc2nc(-c3cccs3)no2)cc1	hgDAF-12 ag 16 | hgDAF12 conf 12 | LXRb DAF12 ctr inactive
CC(C)=CCC/C(C)=C/CNCC(=O)N1c2ccccc2[C@]2(c3ccccc3)C[C@@H]3C(=O)N(C/C=C(\C)CCC=C(C)C)CC(=O)N3[C@H]12	none (no result: DAX1 inh-2)
O=C(Nc1nccs1)c1ccc(-c2ccc(F)cc2)o1	hgDAF-12 ag 16.7 | hgDAF12 conf 14.3 | LXRb DAF12 ctr inactive
C=CCN=C1NC(CCc2ccccc2)C(C(=O)OC)=C(C)N1Cc1ccccc1C(F)(F)F (stereo unspecified)	none (no result: DAX1 inh-2)
CC(C)c1ccc(/C=N/NC(=O)c2cccc(Cl)c2)cc1	hgDAF-12 ag 15 | hgDAF12 conf 24 | LXRb DAF12 ctr inactive
O=C(Nc1ccc(Cl)cn1)c1cccc(F)c1	hgDAF-12 ag 17.2 | hgDAF12 conf 16.8 | LXRb DAF12 ctr inactive
CC(=O)Nc1ccc(C(=O)OCc2ccc(F)cc2Cl)cc1	hgDAF-12 ag 24 | hgDAF12 conf inactive | LXRb DAF12 ctr inactive
COc1ccc(C2CC(c3ccc4ccccc4c3)=NN2C(=O)CN2CCC(C(N)=O)CC2)cc1 (stereo unspecified)	hgDAF-12 ag 13 | hgDAF12 conf inactive | LXRb DAF12 ctr inactive
O=C(Nc1cccnc1)c1sc2cccc(F)c2c1Cl	hcDAF-12 act 6.0, hgDAF-12 ag 17, DAX1 inh-1 4.1 | hgDAF12 conf 15 | LXRb DAF12 ctr inactive
CC(C)(C)N1C(=O)c2ccccc2NC(=O)N1Cc1ccc(Br)cc1	none
Cc1c(NC(=O)c2ccc(C(C)(C)C)cc2)cccc1[N+](=O)[O-]	hgDAF-12 ag 14 | hgDAF12 conf inactive | LXRb DAF12 ctr inactive
O=C(N/N=C/c1ccc(Cl)cc1)c1ccc2c(c1)OCO2	hgDAF-12 ag 14 | hgDAF12 conf 17 | LXRb DAF12 ctr inactive
Clc1ccc(CSc2nnc(-c3cccs3)o2)cc1Cl	none (no result: DAX1 inh-2)
CC1(c2nnnn2Cc2ccccc2)CCC(=O)N1CCCn1ccnc1 (stereo unspecified)	none (no result: DAX1 inh-2)
c1ccc(-c2nc3ccccc3s2)nc1	hgDAF-12 ag 13, DAX1 inh-2 4.3 | hgDAF12 conf 18 | LXRb DAF12 ctr inactive
CCOCCn1c(SCC(=O)OCc2ccccc2)nc2c1c(=O)[nH]c(=O)n2C	hgDAF-12 ag 13.5 | hgDAF12 conf inactive | LXRb DAF12 ctr inactive
O=C1c2ccccc2CN1CCSC(=S)N1CCOCC1	hgDAF-12 ag 15.8 | hgDAF12 conf 16.0 | LXRb DAF12 ctr inactive
C/C(=C\C(=O)c1sccc1Cl)N(C)C	hgDAF-12 ag 14.7 | hgDAF12 conf inactive | LXRb DAF12 ctr inactive
O=C(NCCc1ccccc1)c1cccc(Br)c1	none
Cc1ccc(C(=O)CSc2ccccn2)cc1	hgDAF-12 ag 15 | hgDAF12 conf 14 | LXRb DAF12 ctr inactive
CCC(CC)c1nnc(NC(=O)C2COc3ccccc3O2)s1 (stereo unspecified)	hgDAF-12 ag 14 | hgDAF12 conf inactive | LXRb DAF12 ctr inactive
Cc1ccc(-c2nc3ccc(Br)cn3c2Cc2cccc(F)c2)cc1	hgDAF-12 ag 20.8 (no result: DAX1 inh-2) | hgDAF12 conf 10.5 | LXRb DAF12 ctr inactive
COc1ccc(NC(=O)N2CCCCC2)cc1	none
COc1cccc(-c2ncn(CCc3ccccc3OC)c2CC(C)C)c1	none (no result: DAX1 inh-2)
O=C(NC1CCCCCCC1)c1cc(F)c(F)cc1Cl	none
C=CCNC(=O)COc1ccccc1C#N	none
Cc1ccc(SCCN2CCC(C)CCC2=O)cc1 (stereo unspecified)	hgDAF-12 ag 14.4 | hgDAF12 conf 17.3 | LXRb DAF12 ctr inactive
C[C@H]1CCC(=O)N(CCSc2ccc(Br)cc2)CC1	none
CCCCCCCCN1C(=O)[C@@H](CC(=O)NCc2cccc3ccccc23)C[C@@]2(C(=O)OC)C1=C[C@H](C(C)C)O[C@@H]2C1CC1	none (no result: DAX1 inh-2)
COc1ccc(-c2cn3cccc(C)c3n2)cc1Br	none
Cc1ccc2nc(-c3ccc(NS(=O)(=O)c4c(C)n(C)c(=O)n(C)c4=O)cc3)sc2c1	hgDAF-12 ag 20, DAX1 inh-2 6.3 | hgDAF12 conf 17 | LXRb DAF12 ctr inactive
Cc1ccccc1Cn1cc(CN2[C@H](C)COc3cc(Br)ccc3S2(=O)=O)nn1	none (no result: DAX1 inh-2)
Cc1sc(NC(=O)C2C3CCC(O3)C2C(=O)O)nc1-c1ccc(CC(C)C)cc1 (stereo unspecified)	hgDAF-12 ag 17.6 | hgDAF12 conf inactive | LXRb DAF12 ctr inactive
N/C(=N\OC(=O)COc1ccc(Cl)cc1Br)c1ccncc1	hgDAF-12 ag 16, ssDAF-12 act 1.3 | hgDAF12 conf 19 | LXRb DAF12 ctr inactive
CC(=O)Nc1ccc(NC(=O)c2csc([C@H]3C[C@H](O)[C@@H](CO)O3)n2)cc1	none (no result: DAX1 inh-2)
COc1cccc(-c2cn3nc(C)c(C)nc3n2)c1	hgDAF-12 ag 15.3 | hgDAF12 conf 13.6 | LXRb DAF12 ctr inactive
CCCCNC(=O)C1(C(=O)c2ccc(OC)cc2)CC(c2ccccn2)=NO1 (stereo unspecified)	none (no result: DAX1 inh-2)
O=C1/C(=C/c2ccccn2)COc2ccccc21	none
CC1=CC(=NOS(=O)(=O)c2ccc(C)cc2)CC(C)(C)C1	none (no result: DAX1 inh-2)

Screening results from PubChem.
